assay: CREB reporter modulators under forskolin, primary screen, cell-based, PC12, CRE-LacZ reporter, forskolin-stimulated (AID 1146); settings: luminescence, 4.5 h, higher = more signal, called active from +8 up or from −8 down;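 note: PC12 cells with 6xCRE LacZ reporter stimulated by forskolin 10 µM; beta-galactosidase reporter signal reflecting CREB driven transcription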

z-score, inactive:
COCCOC(=O)N1C(=O)[C@@]2(c3cc(C#CCC(C(=O)OC)C(=O)OC)ccc31)[C@H](C(N)=O)[C@H]1C(=O)O[C@H](c3ccccc3)[C@H](c3ccccc3)N1[C@@H]2c1ccc(O)cc1 -0.339, COc1cc(OC)c(C(O)C2C=CC3C(=O)N(c4ccccc4)C(=O)C3N2Nc2ccc(C(C)C)cc2)cc1Br (stereo unspecified) -0.567, C#CCN1[C@@H](Cc2ccccc2)C(=O)O[C@H](Cc2ccccc2)[C@@H]1/C=C/C1CC1 -0.0861, CN(C)CCCNC(=O)[C@@H]1c2ccccc2C(=O)N(Cc2ccccc2C(F)(F)F)[C@H]1c1ccc(CO)cc1 -0.951, COc1ccc([Si](C)(C)[C@H]2[C@H](CCO)O[C@@]3(C(=O)N(Cc4ccc(NC(=O)[C@H](C)O)cc4)c4ccccc43)[C@@H]2C)cc1 -1.71, CCOC(=O)C[C@H]1[C@H](OC(=O)c2ccccc2-c2ccccc2)[C@@H](NC(=O)c2ccc3ccccc3c2)c2cc(OCCCO)ccc2N1C(=O)Cc1ccc(OC)cc1 0.654, COCCCN1C(=O)[C@@]2(c3ccc([N+](=O)[O-])cc3)CC(=O)N(CC34CC5CC(CC(C5)C3)C4)[C@@H]2c2ccc(CO)cc21 -0.556, C=C1C(=O)C=C2CN(C(=O)c3ccccc3)[C@@](Cc3ccc(OC)cc3)(C(=O)OC)[C@@H]12 0.2, C=CCNC(=O)[C@H]1[C@@H]2C(=O)O[C@@H](c3ccccc3)[C@@H](c3ccccc3)N2[C@@H](c2ccc(OCCO)cc2)[C@]12C(=O)Nc1ccccc12 1.1, COCCOC(=O)N1C(=O)[C@@]2(c3ccccc31)[C@H](c1ccc(O)cc1)N1[C@H](c3ccccc3)[C@H](c3ccccc3)OC(=O)[C@H]1[C@@H]2C(=O)N1CCCCCCC1 -0.0911, C[N+](C)(C)CCCCNC(=O)[C@H]1C[C@H]2C(=O)N[C@@H](Cc3ccccc3)C(=O)N2[C@H]1c1cccc(OCCO)c1 -0.384, CC(C)[Si](C#CCCc1ccccc1)(O[C@H](c1ccccc1)c1cn(Cc2ccccc2)nn1)C(C)C -0.105, COc1ccc([Si](C)(C)[C@@H]2[C@@H](CC(=O)N3Cc4ccccc4C[C@H]3CO)O[C@]3(C(=O)N(Cc4cccc(N5CCOC5=O)c4)c4ccccc43)[C@H]2C)cc1 -0.318, CN1C(=O)[C@@H]2[C@@H](CC(COc3ccccc3)=C3[C@@H](CCc4ccccc4)OB(O)C[C@@H]32)C1=O 0.89, COc1cc(C(O)C2C=CC3C(=O)N(c4ccccc4)C(=O)C3N2Nc2ccccc2F)cc(OC)c1OC (stereo unspecified) 1.05, CCCCN1CC=CC23O[C@@H]4/C=C\CCCOC(=O)C4[C@H]2C(=O)N(C(CO)C(C)C)[C@@H]3C1=O (stereo partly specified) -0.182, O=C1N(CCS(=O)(=O)c2ccccc2)c2ccccc2C[C@]12N=C(c1ccc(OCCCO)cc1)O[C@@H]2c1ccccc1 -1.4, O=C1NC(=O)C2C1C=CC(C(O)c1ccc([N+](=O)[O-])cc1)N2Nc1ccccn1 (stereo unspecified) -0.728, O=C1[C@H]2C=C(I)[C@H](C[C@@H]2OCCCCCCO)[C@@]12CO2 1.77, CN(C)C(=O)[C@]1(Cc2ccccc2)N=C(c2ccc(OCCCO)cc2)O[C@@H]1c1ccccc1CN=[N+]=[N-] 2.45, Cc1ccc(C(C)CC(O)C2C=CC3C(=O)N(C)C(=O)C3N2Nc2ccccc2)o1 (stereo unspecified) 0.471, CCCCCCc1nc(-c2ccc(-c3ccc(Cl)c(Cl)c3)o2)cc2c1[Si](C(C)C)(C(C)C)OC2 1.29, CC1CC/C=C\[C@H]2OC34C=CCN(c5ccc(Cl)cc5)C(=O)[C@H]3N(CCCCCCO)C(=O)[C@]4(C)C2C(=O)O1 (stereo partly specified) -0.446, C=C(CCCC)/C(=C/C[C@H](OC(=O)c1ccncc1)c1cccc(OCCO)c1)c1cnc2ccccc2c1 0.256, C[C@@H]1ON(c2ccccc2)[C@H](c2ccccc2)[C@H]1C(=O)O 0.411, CCOC(=O)C1=CC[C@@H](c2ccc(OC)cc2)N(S(=O)(=O)c2ccc(C)cc2)[C@H]1CC -0.0915, COC(=O)[C@@]1(Cc2ccc(OC)cc2)[C@H]2c3cc(C(=O)N(C)C)[nH]c3C[C@H]2CN1C(=O)c1ccccc1 -0.289, CCCCC(O)C1C=CC2C(=O)N(c3ccccc3)C(=O)C2N1Nc1ccccc1 (stereo unspecified) 0.875, CC(C)OC(=O)CC(=O)CC(O)c1cccc([N+](=O)[O-])c1 (stereo unspecified) -0.185, O=C1NC(=O)C2C1C=CC(C(O)c1ccc(B(O)O)cc1)N2Nc1ccc(Cl)cc1Cl (stereo unspecified) 0.763, O=C1c2ccccc2[C@@]2(Cc3ccccc3N(Cc3ccccc3)C2=O)[C@H](c2ccc(CO)cc2)N1Cc1ccccc1Cl 0.164, CO[C@H]1O[C@H](CO)[C@@H](OC(=O)Nc2ccccc2)[C@H](OC(=O)Nc2ccccc2)[C@H]1OC(=O)Nc1ccccc1 -2.64, COCCCNC(=O)[C@@]1(CCS(=O)(=O)c2ccccc2)COC(c2ccc(OCCCO)cc2)=N1 -0.387, COc1ccc(C(O)C2C=CC3C(=O)NC(=O)C3N2Nc2ccc(Cl)cc2Cl)c2ccccc12 (stereo unspecified) -0.525, O=C1C[C@@](C(=O)O)(c2ccc([N+](=O)[O-])cc2)[C@@H](c2ccc(CO)cc2)N1C1CCCCC1 -0.337, CC(C)(C)N1CC=CC23O[C@@H]4/C=C\CCCOC(=O)C4[C@H]2C(=O)N(CCCCCO)[C@@H]3C1=O (stereo partly specified) -0.311

From PubChem BioAssay
